Experimental findings from PubChem BioAssay (EPA / NIEHS) are described below.

The structures appear in SMILES notation. Active and inactive are the calls of the source. The calls were made as follows: active = hit-call score of the fitted dose curve at least 0.9, where 1 is the maximum; inactive = score below 0.9.

Read-out in assay [1]: Transforming growth factor beta 1 (TGFb1), TGFB1 (gene 7040)
The assay is described as follows: BSK_KF3CT_TGFb1: BioMAP Diversity Plus: KF3CT Assay for Transforming growth factor beta 1 (TGFb1) Biomarker Activity (AID 2283072). The conditions noted are these: primary human keratinocytes with fibroblasts; actives raise or lower the signal. An outline of the steps:
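Human keratinocyte plus foreskin fibroblast primary co-culture, dosed with chemical for 24 h. TGF-b1 quantified by ELISA. Activity fitted bidirectionally against DMSO negative control as baseline.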

Read-out in assay [2]: C-C motif chemokine 2 (Homo sapiens) (UniProt P13500)
The assay can be described thus: BSK_KF3CT_MCP1: BioMAP Diversity Plus: KF3CT Assay for Monocyte Chemoattractant Protein 1 (MCP1/CCL2) Biomarker Activity (AID 2283073). The conditions noted are these: primary human keratinocytes with fibroblasts; actives raise or lower the signal. An outline of the steps:
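Biomarker MCP-1 is measured by ELISA in primary human keratinocytes co-cultured with foreskin fibroblasts, 24 h after chemical treatment; DMSO serves as the negative control and activity baseline.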

Read-out in assay [3]: Matrix Metallopeptidase 9 (MMP9), MMP9 (gene 4318)
The assay is described as follows: BSK_KF3CT_MMP9: BioMAP Diversity Plus: KF3CT Assay for Matrix Metallopeptidase 9 (MMP9) Biomarker Activity (AID 2283074). The conditions noted are these: primary human keratinocytes with fibroblasts; actives raise or lower the signal. Summed up:
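Human keratinocyte and foreskin fibroblast co-culture exposed to chemicals for 24 h; MMP9 biomarker measured by ELISA, bidirectional fitting relative to DMSO; cytotoxicity tracked by SRB total protein staining in parallel cultures.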

Read-out in assay [4]: urokinase plasminogen activator (uPA), PLAU (gene 5328)
The assay is described as follows: BSK_KF3CT_uPA: BioMAP Diversity Plus: KF3CT Assay for urokinase plasminogen activator (uPA) Biomarker Activity (AID 2283075). The conditions noted are these: primary human keratinocytes with fibroblasts; actives raise or lower the signal. Summed up:
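Primary human keratinocyte/foreskin fibroblast co-culture exposed to chemical; uPA measured by ELISA at 24 h. Bidirectional fit versus DMSO, with parallel SRB total-protein staining for cytotoxicity.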

Read-out in assay [5]: CD40, CD40 (gene 958)
The assay is described as follows: BSK_LPS_CD40: BioMAP Diversity Plus: LPS Assay for CD40 Biomarker Activity (AID 2283076). Particulars: primary human HUVEC with PBMC; actives raise or lower the signal. Summed up: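 Using a multiplexed primary human co-culture (umbilical vein endothelium plus PBMC), CD40 was read by ELISA 24 h after dosing, with cytotoxicity tracked by sulforhodamine B staining of parallel cultures and activity fitted bidirectionally versus DMSO.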

Read-out in assay [6]: E-selectin (Homo sapiens) (UniProt P16581)
The assay is described as follows: BSK_LPS_Eselectin: BioMAP Diversity Plus: LPS Assay for Eselectin Biomarker Activity (AID 2283077). The conditions noted are these: primary human HUVEC with PBMC; actives raise or lower the signal. Summed up:
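Dose chemical onto LPS-driven HUVEC/PBMC co-culture; after 24 h, run ELISA for E-selectin; fit up- and down-going responses relative to DMSO control.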

Read-out in assay [7]: Interleukin-8 (IL8), CXCL8 (gene 3576)
The assay is described as follows: BSK_LPS_IL8: BioMAP Diversity Plus: LPS Assay for Interleukin-8 (IL8) Biomarker Activity (AID 2283078). Particulars: primary human HUVEC with PBMC; actives raise or lower the signal. Summed up:
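In this LPS system, chemical-treated human umbilical vein endothelium/PBMC co-cultures were harvested at 24 h for IL-8 ELISA.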

Assay [8] is described as follows: BSK_LPS_SRB: Viability Assessment in the BioMAP Diversity Plus: LPS Assay (AID 2283079).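 Also: total protein by sulforhodamine B absorbance as a cytotoxicity measure; measured one day after compound addition; fitted in both directions against DMSO so loss or gain of signal counts.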 Particulars: primary human HUVEC with PBMC. Summed up:
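Cytotoxicity endpoint in human endothelial–PBMC co-culture: 24 h exposure, then SRB (0.1%) staining, 560 nm read.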

Read-out in assay [9]: Interleukin-1 alpha (IL1a), IL1A (gene 3552)
The assay is described as follows: BSK_LPS_IL1a: BioMAP Diversity Plus: LPS Assay for Interleukin-1 alpha (IL1a) Biomarker Activity (AID 2283080). The conditions noted are these: primary human HUVEC with PBMC; actives raise or lower the signal. An outline of the steps: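 Primary human HUVEC and PBMC co-culture stimulated with LPS is dosed and harvested at 24 h. Both increases and decreases in ELISA-measured IL-1a are scored relative to DMSO.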

Assay [10] can be described thus: BSK_LPS_PGE2: BioMAP Diversity Plus: LPS Assay for Prostaglandin E2 (PGE2) Biomarker Activity (AID 2283082).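 As to AC50: secreted prostaglandin E2 measured by ELISA in LPS-stimulated co-culture.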 Particulars: primary human HUVEC with PBMC; actives raise or lower the signal. An outline of the steps:
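HUVEC plus PBMC co-culture stimulated with LPS; secreted PGE2 quantified by ELISA 24 h after chemical dosing. Activity fitted bidirectionally against DMSO as negative control and baseline; parallel SRB total-protein staining served as cytotoxicity check.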

Read-out in assay [11]: Tissue Factor, F3 (gene 2152)
The assay is described as follows: BSK_LPS_TissueFactor: BioMAP Diversity Plus: LPS Assay for Tissue Factor Biomarker Activity (AID 2283084). Particulars: primary human HUVEC with PBMC; actives raise or lower the signal. An outline of the steps: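 Read-out: CD142 ELISA, 24 h. System: LPS-driven human endothelial/PBMC co-culture. Analysis: up- or down-signal fitted against DMSO.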

Read-out in assay [12]: Vascular cell adhesion molecule 1 (VCAM1), VCAM1 (gene 7412)
The assay can be described thus: BSK_LPS_VCAM1: BioMAP Diversity Plus: LPS Assay for Vascular cell adhesion molecule 1 (VCAM1) Biomarker Activity (AID 2283086). The conditions noted are these: primary human HUVEC with PBMC; actives raise or lower the signal. An outline of the steps:
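Human umbilical vein endothelial cells co-cultured with peripheral blood mononuclear cells under LPS stimulation were exposed to test chemical for 24 h. VCAM-1 levels were then measured by ELISA, with bidirectional curve fitting relative to DMSO as negative control and baseline.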

Read-out in assay [13]: CD38, CD38 (gene 952)
The assay can be described thus: BSK_SAg_CD38: BioMAP Diversity Plus: SAg Assay for CD38 Biomarker Activity (AID 2283087). Particulars: primary human HUVEC with PBMC; actives raise or lower the signal. An outline of the steps:
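Fluorescence ELISA of cell-surface CD38 served as the read-out, with either increase or decrease fitted against DMSO controls. Cells were a human umbilical vein endothelium plus PBMC co-culture under SEB/TSST-1 stimulation, measured 24 h after dosing.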

Read-out in assay [14]: CD40, CD40 (gene 958)
The assay is described as follows: BSK_SAg_CD40: BioMAP Diversity Plus: SAg Assay for CD40 Biomarker Activity (AID 2283088). Particulars: primary human HUVEC with PBMC; actives raise or lower the signal. Summed up:
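Endpoint derived by fitting increases or decreases versus DMSO controls. CD40 is detected by fluorescence ELISA in a human vascular co-culture of endothelium and PBMC at 24 h.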

Read-out in assay [15]: CD69, CD69 (gene 969)
The assay is described as follows: BSK_SAg_CD69: BioMAP Diversity Plus: SAg Assay for CD69 Biomarker Activity (AID 2283089). The conditions noted are these: primary human HUVEC with PBMC; actives raise or lower the signal. Summed up:
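Endothelial/PBMC co-culture; chemical added; 24 h incubation; CD69 ELISA with fluorescence detection; bidirectional fit vs DMSO.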

Read-out in assay [16]: Monocyte Chemoattractant Protein-1 (MCP1), CCL2 (gene 6347)
The assay is described as follows: BSK_SAg_MCP1: BioMAP Diversity Plus: SAg Assay for Monocyte Chemoattractant Protein-1 (MCP1) Biomarker Activity (AID 2283090). Particulars: primary human HUVEC with PBMC; actives raise or lower the signal. An outline of the steps:
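MCP-1 levels in the endothelial–PBMC SAg co-culture were quantified by ELISA at 24 h post-dosing; both increases and decreases versus DMSO scored. Cytotoxicity monitored by SRB total protein in parallel cultures.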

Read-out in assay [17]: E-selectin (Homo sapiens) (UniProt P16581)
The assay can be described thus: BSK_SAg_Eselectin: BioMAP Diversity Plus: SAg Assay for Eselectin Biomarker Activity (AID 2283091). The conditions noted are these: primary human HUVEC with PBMC; actives raise or lower the signal. An outline of the steps:
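Endpoint values derive from bidirectional fitting relative to DMSO, using ELISA-measured E-selectin in a human vascular co-culture (umbilical vein endothelium plus PBMC) sampled 24 h after dosing.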

Read-out in assay [18]: Tumor necrosis factor (Homo sapiens) (UniProt P01375)
The assay can be described thus: BSK_LPS_TNFa: BioMAP Diversity Plus: LPS Assay for Tumour Necrosis Factor alpha (TNFa) Biomarker Activity (AID 2283085). Particulars: primary human HUVEC with PBMC; actives raise or lower the signal. Summed up:
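Human umbilical vein endothelial cells co-cultured with PBMC were exposed to test chemical and TNFa measured by ELISA 24 h after dosing. Bidirectional curve fitting was done relative to DMSO as negative control and baseline.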

Read-out in assay [19]: Macrophage colony-stimulating factor (MCSF), CSF1 (gene 1435)
The assay is described as follows: BSK_LPS_MCSF: BioMAP Diversity Plus: LPS Assay for Macrophage colony-stimulating factor (MCSF) Biomarker Activity (AID 2283083). Particulars: primary human HUVEC with PBMC; actives raise or lower the signal. An outline of the steps:
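Bidirectional fit versus DMSO of ELISA-measured M-CSF in co-cultured human umbilical vein endothelial cells and PBMC, sampled 24 h after dosing.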

Read-out in assay [20]: Monocyte Chemoattractant Protein-1 (MCP1), CCL2 (gene 6347)
The assay is described as follows: BSK_LPS_MCP1: BioMAP Diversity Plus: LPS Assay for Monocyte Chemoattractant Protein-1 (MCP1) Biomarker Activity (AID 2283081). Particulars: primary human HUVEC with PBMC; actives raise or lower the signal. An outline of the steps: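 Values derive from bidirectional fitting against DMSO of ELISA-measured MCP-1 in a human primary endothelial and mononuclear cell co-culture, 24 h after chemical addition under LPS activation.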

Sequence of Tumor necrosis factor (Homo sapiens) (P01375 whole entry, looked up): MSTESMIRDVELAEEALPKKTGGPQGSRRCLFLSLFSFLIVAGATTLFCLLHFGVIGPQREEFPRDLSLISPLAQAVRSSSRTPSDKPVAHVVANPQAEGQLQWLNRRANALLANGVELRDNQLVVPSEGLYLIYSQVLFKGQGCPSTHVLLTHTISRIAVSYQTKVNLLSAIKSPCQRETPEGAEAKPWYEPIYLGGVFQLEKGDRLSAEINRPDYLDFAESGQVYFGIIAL
Sequence of E-selectin (Homo sapiens) (P16581 whole entry, looked up): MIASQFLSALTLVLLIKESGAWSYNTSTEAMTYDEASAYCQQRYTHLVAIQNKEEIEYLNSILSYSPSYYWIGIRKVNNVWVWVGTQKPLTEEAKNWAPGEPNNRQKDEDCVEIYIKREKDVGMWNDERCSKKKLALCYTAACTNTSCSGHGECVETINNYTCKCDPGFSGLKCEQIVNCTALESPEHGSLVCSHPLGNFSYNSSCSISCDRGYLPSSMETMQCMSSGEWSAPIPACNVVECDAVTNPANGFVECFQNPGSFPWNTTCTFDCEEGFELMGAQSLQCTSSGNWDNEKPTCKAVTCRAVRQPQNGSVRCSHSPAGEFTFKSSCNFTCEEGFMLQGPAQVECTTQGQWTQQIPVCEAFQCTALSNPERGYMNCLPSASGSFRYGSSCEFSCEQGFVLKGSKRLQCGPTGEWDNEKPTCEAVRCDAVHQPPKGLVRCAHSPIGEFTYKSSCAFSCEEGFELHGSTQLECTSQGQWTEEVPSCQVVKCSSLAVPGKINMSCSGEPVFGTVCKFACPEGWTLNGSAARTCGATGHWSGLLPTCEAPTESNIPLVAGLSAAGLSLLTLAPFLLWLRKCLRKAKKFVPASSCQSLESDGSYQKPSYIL

For `CCCCc1ccc2c(n1)[C@@H](c1ccc(OC)cc1C[C@H](C)C(=O)O)[C@H](C(=O)O)[C@H]2c1ccc2c(c1)OCO2`, the outcome in assay [1], in assay [2], in assay [3], in assay [4], in assay [5] and in [6] was inactive. Also, the outcome in [7], in assay [8], in assay [9], in [10], in assay [11] and in [12] was inactive. Also, the result in [13], in [14], in [15], in assay [16] and in assay [17] was inactive.

By AC50 is commonly meant the concentration at which the activity in the assay is half-maximal. For `CC=Cc1ccc(O)c(OC)c1`, the outcome in [1], in assay [2], in [3], in [4], in assay [5] and in [6] was inactive. Moreover, the result in [7], in assay [8], in assay [9], in assay [18], in assay [12] and in [13] was inactive. Also, the result in assay [14], in assay [15], in assay [16] and in assay [17] was inactive. The results for the concentration at half-maximal activity (AC50) in assay [10] and in assay [11] were 6.95 µM (active) and 2.82 µM (active), respectively.

`Cc1ccc(C)c(C)c1`: the result in assay [1], in [2], in assay [3], in assay [4], in [5] and in assay [6] was inactive. The result in [7], in [8], in assay [9], in assay [10], in assay [19] and in assay [11] was inactive. Further, the outcome in [18], in assay [12], in assay [13], in [14], in [15] and in assay [16] was inactive. Also, the result in [17] was inactive.

On to `Cc1c(C(=O)O)c(O)cc2c1C(=O)c1c(O)c([C@@H]3O[C@H](CO)[C@@H](O)[C@H](O)[C@H]3O)c(O)c(O)c1C2=O`, for which the outcome in [1], in [2], in assay [3], in assay [6], in [7] and in assay [8] was inactive. Further, the outcome in assay [9], in [20], in assay [10], in [19], in [11] and in assay [18] was inactive. Further, the result in [12], in assay [13], in assay [14], in [15], in assay [16] and in [17] was inactive. Further, in assay [5], the AC50 was 782 nM (active).
